The values that follow come from the supplement of paper PMC10981050.

Structures are written as SMILES. Several values for one entry are separate records, joined by “and”; a condition that tells them apart may be missing. Equal entries are not always repeated. Structures can show the parent of a compound that is named as a salt.

The assay has as its system K562. In words: cell viability relative to vehicle control; higher = less cytotoxic. To be noted: 10 µM; SRSF2 genotype: SRSF2 P95H/wt. A digest of the protocol:
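Mutant clones made by CRISPR editing and their isogenic wild-type counterparts, from four leukaemia lines, were exposed to a single 10 µM dose of each library compound for 48 h. The supernatant was then removed and CellTiter-Glo luminescence was read. Viability was reported as percent of the on-plate vehicle control.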
As to `Cc1nc(N)sc1-c1ccnc(Nc2ccc(N3CCOCC3)cc2)n1`, the cell viability (in general, a read-out of living cells in per cent, often relative to untreated cells) is 59.9% and 67.6%. Then `C=C[C@]1(C)C[C@@H](OC(=O)CSCCN(CC)CC)[C@]2(C)[C@H](C)CC[C@]3(CCC(=O)[C@H]32)[C@@H](C)[C@@H]1O` [Tiamulin], with 83.5% and 81.7%; and `C[C@@H]1CC[C@@]2(OC1)O[C@H]1C[C@H]3[C@@H]4CC=C5C[C@@H](O)C[C@@H](O)[C@]5(C)[C@H]4CC[C@]3(C)[C@H]1[C@@H]2C` [Ruscogenin], with 96.3% and 102%; and `C[C@@H]1O[C@@H](O[C@H]2[C@H](O[C@H]3CC[C@@]4(C)[C@@H](CC[C@]5(C)[C@@H]4CC=C4[C@@H]6CC(C)(C)CC[C@]6(C(=O)O)CC[C@]45C)[C@]3(C)CO)OC[C@H](O[C@@H]3O[C@H](CO)[C@@H](O)[C@H](O)[C@H]3O)[C@@H]2O)[C@H](O)[C@H](O)[C@H]1O` [Pulsatilla saponin D], with 0.56% and 0.59%. Then `Cc1cc(C#N)cc(C)c1Oc1nc(Nc2ccc(C#N)cc2)nc(N)c1Br` [Etravirine (TMC125)], with 101% and 96.6%; and `CCCNCC(O)COc1ccccc1C(=O)CCc1ccccc1` (stereo not given) [Propafenone HCl], with 78.7% and 84.2%; and `CN1CCN(Cc2ccc(Nc3ncc(Cl)c(Nc4ccccc4S(=O)(=O)N(C)C)n3)cc2)CC1`, with 42.8% and 43%. Then `O=C(O)CNC(=O)c1nc(Cl)c2ccccc2c1O`, with 84.7% and 85.9%; and `Cc1cc(C2CCCCC2)n(O)c(=O)c1` [Ciclopirox (Penlac)], with 54.8% and 52%.

As for `COc1ccc(CCC(=O)Nc2nc3ccc(Cl)cc3s2)cc1OC`, the cell viability was 95.4% and 97%. On to `COc1ccc(/C=C/c2cc(O)cc(O[C@@H]3O[C@H](CO)[C@@H](O)[C@H](O)[C@H]3O)c2)cc1O` [Rhapontin], for which the cell viability is 86.2% and 86.1%.

`CC(C)=CCCC(C)(OC1OC(COC2OCC(O)C(O)C2O)C(O)C(O)C1O)C1CCC2(C)C1C(O)CC1C3(C)CCC(OC4OC(CO)C(O)C(O)C4O)C(C)(C)C3CCC12C` (stereo not given) [Gynostemma Extract]: the cell viability is 100% and 107%.

With `CC1(C)CC[C@]2(C(=O)O)[C@H](O)C[C@]3(C)C(=CC[C@@H]4[C@@]5(C)CC[C@H](O)[C@@](C)(C=O)[C@@H]5CC[C@]43C)[C@@H]2C1` [Quillaic acid], the cell viability was 96.1% and 95.3%. `CCN(CC)CCNC(=O)c1c(C)[nH]c(/C=C2\C(=O)Nc3ccc(F)cc32)c1C` [Sunitinib]: the cell viability was 22.8% and 26.6%. Then `CCCCCCCCCCCCCCCC(=O)O` [Palmitic acid], with 99.6% and 104%; and `C=CCS[S+]([O-])CC=C` (stereo not given) [Allicin], with 92.6% and 104%. In the case of `Cc1ccccc1-c1cc(N2CCN(C)CC2)ncc1N(C)C(=O)C(C)(C)c1cc(C(F)(F)F)cc(C(F)(F)F)c1` [Netupitant], the cell viability was 90.3% and 95.2%. Then `CCCCCCCCCCCCCCCCOc1nc2ccc(C)cc2c(=O)o1` [Cetilistat], with 107% and 111%; and `C[C@H](CCC(=O)O)[C@H]1CC[C@H]2[C@@H]3[C@H](O)C[C@@H]4C[C@H](O)CC[C@]4(C)[C@H]3C[C@H](O)[C@]12C` [Cholic acid], with 94.2% and 93.3%. Then `CCCCC(=O)OCC(=O)[C@H]1[C@H](C)C[C@H]2[C@@H]3C[C@H](F)C4=CC(=O)C=C[C@]4(C)[C@@]3(F)[C@@H](O)C[C@@]21C` [Diflucortolone valerate], with 96.5% and 92.7%; and `CCn1cc(-c2cccc(C(F)(F)F)c2)c2sc(C(=N)NC3CCS(=O)(=O)CC3)cc2c1=O`, with 68.1% and 71.5%. As for `Cc1c(CN2CCN(C(=O)[C@H](C)O)CC2)sc2c(N3CCOCC3)nc(-c3cnc(N)nc3)nc12` [Apitolisib (GDC-0980, RG7422)], the cell viability is 43.1% and 43.8%. Then `CC[C@H](NC(=O)[C@H](C)NC)C(=O)N1C[C@@H](O)C[C@H]1Cc1c(-c2[nH]c3cc(F)ccc3c2C[C@@H]2C[C@H](O)CN2C(=O)[C@H](CC)NC(=O)[C@H](C)NC)[nH]c2cc(F)ccc12`, with 97.7% and 102%; and `CC1(C)O[C@H]1COc1c2ccoc2cc2oc(=O)ccc12` [Oxypeucedanin], with 93.6% and 100%. Turning to `CCCCCCC1CCC(=O)O1` (stereo not given), the cell viability is 96.5% and 97.2%. Then `CN1[C@@H]2CC[C@H]1C[C@@H](OC(=O)c1c[nH]c3ccccc13)C2` [Tropisetron HCl], with 97.5% and 100%. Regarding `CC1(C)[C@@H](O[C@H]2O[C@H](C(=O)O)[C@@H](O)[C@H](O)[C@H]2O[C@@H]2O[C@H](C(=O)O)[C@@H](O)[C@H](O)[C@H]2O)CC[C@]2(C)[C@H]3C(=O)C=C4[C@@H]5C[C@@](C)(C(=O)O)CC[C@]5(C)CC[C@@]4(C)[C@]3(C)CC[C@@H]12` [Ammonium Glycyrrhizate], the cell viability is 97.4% and 102%. Consider `Cc1cc2c(F)c(Oc3ncnn4cc(OC[C@@H](C)O)c(C)c34)ccc2[nH]1`, for which the cell viability was 94.6% and 98.7%.

On to `CCOc1cc(N2CCC(O)CC2)ccc1Nc1ncc2c(n1)N(C)c1ccccc1C(=O)N2C`, for which the cell viability is 91% and 89.7%. As for `CCCc1nn(C)c2c(=O)[nH]c(-c3cc(S(=O)(=O)N4CCN(C)CC4)ccc3OCC)nc12` [Sildenafil citrate], the cell viability was 100% and 106%. Then `CC(O)C(O)c1cnc2nc(N)[nH]c(=O)c2n1` (stereo not given) [6-Biopterin], with 98.5% and 106%. With `COc1ccc(-c2ccc3ncc4c(c3c2)n(-c2ccc(N3CCNCC3)c(C(F)(F)F)c2)c(=O)n4C)cn1`, the cell viability was 0.26% and 0.21%. As to `CO/N=C(\C(=O)N[C@@H]1C(=O)N2C(C(=O)O)=C(CSc3nnnn3C)CS[C@H]12)c1csc(N)n1` [Cefmenoxime hydrochloride], the cell viability was 96.7% and 90.3%. Regarding `COC(=O)Nc1nc2cc(Sc3ccccc3)ccc2[nH]1` [Fenbendazole (Panacur)], the cell viability is 17.8% and 31.8%. Then `COc1cc2nccc(Oc3ccc(NC(=O)C4(C(=O)Nc5ccc(F)cc5)CC4)cc3)c2cc1OC`, with 9.94% and 12.3%; and `CCCCOc1c(C(=O)c2c(F)cc(C)cc2F)c[nH]c2nncc1-2`, with 104% and 105%; and `CCCCC(C)(O)C/C=C/[C@H]1[C@H](O)CC(=O)[C@@H]1CCCCCCC(=O)OC` (mixture of isomers) [Misoprostol], with 89.4% and 78.1%. With `O=c1sn(-c2cccc3ccccc23)c(=O)n1Cc1ccccc1` [Tideglusib], the cell viability was 77.4% and 78.3%. Regarding `O=C(COc1ccc(Cl)cc1)NC1CCC(NC(=O)COc2ccc(Cl)cc2)CC1` (stereo not drawn) [ISRIB (trans-isomer)], the cell viability was 96.3% and 97.5%. Then `CC=C(C)C(=O)O` [Tiglic acid], with 102% and 106%.
